According to article PMC4336329 (PLoS ONE, 2015):
The campaign covered roughly 310,000 compounds. About 14,000 (4.5%) showed an effect of 50% or more. The effect is printed as a negative number. The sample holds strong results, similar compounds and a random draw of the others, so the mix is not that of the screen.

target: human ether-à-go-go-related gene (hERG) potassium channel (human, UniProt Q12809); test: primary screen, population patch clamp on CHO cells stably expressing hERG; higher = less effect of the substance
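Note: peak tail current of the secondary pulse compared with the same well before compound.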

Sequence of human ether-à-go-go-related gene (hERG) potassium channel (Q12809 whole entry, looked up): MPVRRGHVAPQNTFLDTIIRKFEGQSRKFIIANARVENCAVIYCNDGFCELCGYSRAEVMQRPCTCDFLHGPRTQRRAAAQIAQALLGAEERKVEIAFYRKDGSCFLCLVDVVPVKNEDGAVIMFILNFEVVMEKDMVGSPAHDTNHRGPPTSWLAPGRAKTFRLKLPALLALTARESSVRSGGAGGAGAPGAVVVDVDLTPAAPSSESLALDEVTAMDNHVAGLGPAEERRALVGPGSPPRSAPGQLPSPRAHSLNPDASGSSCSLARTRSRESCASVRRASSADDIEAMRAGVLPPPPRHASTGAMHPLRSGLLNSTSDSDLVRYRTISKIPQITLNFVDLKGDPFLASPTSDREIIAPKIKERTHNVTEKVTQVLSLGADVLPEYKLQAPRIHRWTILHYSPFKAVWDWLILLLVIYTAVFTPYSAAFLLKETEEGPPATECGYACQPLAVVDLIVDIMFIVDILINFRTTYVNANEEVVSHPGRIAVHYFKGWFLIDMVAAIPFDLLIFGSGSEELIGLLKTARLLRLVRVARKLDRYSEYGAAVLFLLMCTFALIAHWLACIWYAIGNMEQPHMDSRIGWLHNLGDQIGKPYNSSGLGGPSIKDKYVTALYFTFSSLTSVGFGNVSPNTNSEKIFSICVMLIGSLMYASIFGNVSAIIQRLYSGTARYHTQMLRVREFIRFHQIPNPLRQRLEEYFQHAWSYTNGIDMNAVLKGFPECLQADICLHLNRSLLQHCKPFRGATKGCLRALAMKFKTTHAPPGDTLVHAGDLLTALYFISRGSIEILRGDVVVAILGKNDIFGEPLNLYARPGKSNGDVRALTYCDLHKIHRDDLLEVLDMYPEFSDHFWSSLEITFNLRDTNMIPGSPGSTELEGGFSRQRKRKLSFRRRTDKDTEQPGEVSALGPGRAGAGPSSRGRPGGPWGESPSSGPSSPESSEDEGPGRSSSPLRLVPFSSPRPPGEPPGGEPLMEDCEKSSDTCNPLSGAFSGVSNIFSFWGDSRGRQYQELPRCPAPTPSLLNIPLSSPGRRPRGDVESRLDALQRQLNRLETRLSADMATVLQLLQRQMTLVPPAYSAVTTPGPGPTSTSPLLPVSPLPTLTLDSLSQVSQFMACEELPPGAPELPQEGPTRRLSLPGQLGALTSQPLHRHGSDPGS

| Structure (SMILES) | hERG current change (%, negative = inhibition) at 10uM [%] |
| --- | --- |
| Cc1c(Cl)cnc(NC(=O)COC(=O)Cc2coc3ccc4ccccc4c23)c1Cl | -7.96 |
| CN1CCN(c2ccc(-c3cccc(NC(=O)COc4ccccc4)c3)nn2)CC1 | -35.9 |
| Cc1ccc2[nH]c(=O)c(NC(N)=S)nc2c1 | 14 |
| O=C(NCc1ccco1)C1CCCN(S(=O)(=O)c2ccc(Cl)cc2)C1 (centres unmarked) | -13.2 |
| O=c1ccc(-c2nc3cc(Cl)ccc3n2Cc2ccccc2)c[nH]1 | -73.9 |
| COc1cccc(-c2nnc(SCC(N)=O)n2-c2ccc(Cl)cc2)c1 | -9.7 |
| CCc1ccc(-c2cc(C(=O)O)c3ccccc3n2)s1 | 16.9 |
| CCOC(=O)Cc1nnc(NC(=O)c2ncn[nH]2)s1 | -9.4 |
| CCSc1nnc(NC(=O)Cc2ccccc2OC)s1 | 13 |
| CC1=C/C(=N\NC(=O)c2ccc(O)cc2)CC1 | 20.8 |
| Cc1ccc(CN(CC(=O)NCC2CCCO2)S(=O)(=O)c2ccc(C)cc2)cc1 (centres unmarked) | -1.71 |
| CCN(Cc1ccccc1)C(=O)c1oc2ccc(S(=O)(=O)N3CCOCC3)cc2c1C | -6.06 |
| O=C(NCc1cccs1)[C@@H]1CSC2c3ccccc3C(=O)N21 (some centres unmarked) | 8.92 |
| COc1cc(OC)cc(C(=O)NC(C(=O)Nc2ccc3c(c2)CCC3)C(C)C)c1 (centres unmarked) | -1.96 |
| CCOC(=O)c1sc(NC(=O)CCN2CCN(C)CC2)c(C(=O)OCC)c1C | -79 |
| CC(C)(C)c1csc(NC(=O)c2ccccc2O)n1 | -0.0514 |
| O=C(OCC(=O)N1CCN(C(=O)c2ccco2)CC1)c1ccccc1Cc1ccccc1 | -56.3 |
| O=C(Nc1ccccc1-c1ccccc1)NC1CC2CCCC(C1)N2CCc1ccccc1 (centres unmarked) | -53.3 |
| COP(=O)(OC)c1nc(-c2ccc(C)cc2)oc1N1CCCCC1 | -10.2 |
| Cc1nc2ncnn2c(N2CCC(C(=O)NCC3CCCO3)CC2)c1Cc1ccccc1 (centres unmarked) | -17.6 |
| COCCOC(=O)C1=C(C)NC2=C(C(=O)CCC2)C1c1ccc2c(c1)OCO2 (centres unmarked) | -49.6 |
| Nc1ccc2nc(-c3ccccc3)[nH]c2c1 | 6.5 |
| CC(C)C(=O)OCC(=O)Nc1ccc(N=Nc2ccccc2)cc1 | 4.2 |
